From the supplement of paper PMC3334620
Over roughly 33,000 sequences, “E-score (-0.5 to 0.5)” has its median near -0.032; the highest 2% begin near 0.36. Shown is part of a subset that was picked to be rich in the highest values.

These sequences were tested against T1, Sko1 (UniProt Q02100) (assay: PBM E-score (8-mer binding enrichment) (E-score (-0.5 to 0.5)); higher = stronger / more preferred TF binding). Details: protein concentration: 200 nM; construct: GST-full length.
T1 sequence: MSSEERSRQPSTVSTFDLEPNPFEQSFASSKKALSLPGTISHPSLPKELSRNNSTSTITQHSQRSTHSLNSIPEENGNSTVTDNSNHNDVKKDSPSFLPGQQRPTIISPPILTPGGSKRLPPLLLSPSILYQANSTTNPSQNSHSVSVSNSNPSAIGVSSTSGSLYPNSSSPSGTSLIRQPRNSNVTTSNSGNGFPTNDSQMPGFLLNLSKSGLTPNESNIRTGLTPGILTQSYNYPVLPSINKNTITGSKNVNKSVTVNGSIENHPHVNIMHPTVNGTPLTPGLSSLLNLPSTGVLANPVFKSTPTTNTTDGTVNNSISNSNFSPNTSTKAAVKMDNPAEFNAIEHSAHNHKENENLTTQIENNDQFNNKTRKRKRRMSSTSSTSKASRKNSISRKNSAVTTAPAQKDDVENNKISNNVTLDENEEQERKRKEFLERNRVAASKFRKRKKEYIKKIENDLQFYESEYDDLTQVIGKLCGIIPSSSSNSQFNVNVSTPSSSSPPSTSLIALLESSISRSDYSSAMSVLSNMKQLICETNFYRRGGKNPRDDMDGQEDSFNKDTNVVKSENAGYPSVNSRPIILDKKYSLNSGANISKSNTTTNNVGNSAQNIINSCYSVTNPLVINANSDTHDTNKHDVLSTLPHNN
Protocol: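 Universal 'all 10-mer' protein binding microarrays (Agilent AMADID 015681) probed with GST-tagged S. cerevisiae TFs (full-length or DBD) made by in vitro transcription/translation (PURExpress), about 100-200 nM. Bound TF was detected with fluorescent anti-GST. Each ungapped 8-mer (which stands for itself and its reverse complement) is scored by the PBM enrichment score (E-score), a modified Wilcoxon-Mann-Whitney statistic from -0.5 to +0.5, computed with the Universal PBM Analysis Suite. Scale: above 0.35 generally sequence-specific binding.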

Sequence | PBM E-score
ACGTGTTC | 0.36
GATTACTA | 0.204
GCGCCACC | -0.291
CGTCGTAG | 0.0813
GCAATGAA | 0.128
CGTCACCA | 0.447
GCGTAAAA | 0.279
GCGTCAGC | 0.209
AGGTACTG | -0.125
AGGCTTGA | -0.0134
TATTACGA | 0.414
AGAGGGCT | -0.406
TACCCTGA | -0.126
ACTTCGAT | 0.0534
AGGTTGTA | 0.15
CACGTAGC | 0.364
GTACATTA | 0.295
ACGTGACT | 0.324
ACTACGCA | 0.367
GCGCAACA | 0.175
CTGTATGA | -0.0143
GGTCATTA | 0.232
ATGTTTTG | 0.109
AGTAAACA | 0.0928
GCATAAAC | 0.166

Sequence | PBM E-score
GGACGCAA | 0.164
ACCGTTCC | -0.0907
CAACGTCG | 0.222
ACACTCCT | -0.189
ATCGTCAA | 0.287
CACAGTGC | -0.182
CCGGTCAA | -0.12
AACGCACG | 0.31
AACGTTTC | 0.199
CCTACGTC | 0.427
ACGTAAAT | 0.463
AGAGAGGC | -0.353
CCTGGTAA | -0.124
AGACGCCA | 0.0116
AACGTAAA | 0.425
GACACTGC | -0.0761
AATTGTGA | 0.233
GAACGTAA | 0.428
GTGCTTCA | 0.0642
AGATTACG | 0.459
GCTCTAAA | 0.0432
CGTCATGA | 0.471
GGAGCTAC | -0.112
GCCGTCAC | 0.166
AAAGGTGA | -0.09

Sequence | PBM E-score
GTCACGTA | 0.421
ATACGCGC | 0.188
CTGAAAGA | -0.0455
GACGGGCA | -0.145
CGGCCTAG | -0.324
AGGTATAG | -0.141
CGTAACTC | 0.331
ACTCAAAC | 0.0881
CGATCTAA | 0.0385
CTGTTCGA | -0.13
CAACCCAC | 0.011
CCTACTAA | -0.18
AAGATGTA | 0.206
ACGTGCAA | 0.35
GCAGATGA | -0.0175
ACCACGTA | 0.441
CTGGGCTA | -0.317
CATCCTAA | 0.173
AGTATTAG | 0.00871
TAATTCGA | 0.198
ATCTGGGA | -0.147
CGACGCCA | 0.174
ATGTCATA | 0.41
GAGGGCGA | -0.265
CATAAGCA | -0.085

Sequence | PBM E-score
ATGCCGTG | -0.111
CTCGTAGC | -0.0204
TCACGACA | 0.212
AGGTCACG | 0.0716
ATCATACA | 0.257
ACTTAAGC | 0.032
AAATGTCG | 0.159
ATGGGCAA | -0.138
CCGAGATA | 0.00305
ACGCACGT | 0.403
ATACGAAC | 0.256
CTTACGAC | 0.16
GCCACGCA | 0.0845
AATGATGT | 0.427
CCGTTATC | -0.00855
AGTATACG | 0.267
TACTGAAA | 0.219
ACAGCTGT | -0.245
CGTCATCC | 0.475
AGGACGTA | 0.374
CCCTAAAG | -0.213
CTCAGTTA | -0.0515
CATTGACG | 0.412
AAGGTATT | 0.131
ACAGTCCG | -0.182

Sequence | PBM E-score
CTGCGTAC | 0.149
GTGTCAGA | -0.06
CTGACGAA | 0.373
ACCTAGCG | -0.0355
AATGTCGT | 0.371
ACCTATAT | 0.257
CCTGACGC | 0.0655
ATCACATA | 0.3
AGTAATCA | 0.0126
CGTTTTGC | 0.177
AAGTCGAC | 0.0592
ACACGTGT | 0.407
AATGATGA | 0.328
GAAGGAAC | -0.138
CGATGCAC | -0.0249
AAAGGGGT | -0.26
CGGCATGA | 0.11
CGTGCAAG | 0.0462
ACGTGTAA | 0.386
TGACGCAA | 0.483
ACTGCCTG | -0.0718
CAATAGTC | -0.085
GCCTCAAC | -0.175
ACATACGT | 0.459
GTTACGTA | 0.483

Sequence | PBM E-score
CTTACGCA | 0.427
ACATTCTA | 0.293
ATACGAAT | 0.286
AACGTCGA | 0.281
CGTTCAAC | 0.112
AGACTACA | -0.158
CCTACGCA | 0.361
AGTATTAC | 0.331
TATAGAAA | 0.0683
ACTAACTA | -0.0162
ATGCGTCG | 0.0928
ACTTAGAG | -0.0119
ACGTGTCT | 0.381
ACTACGCG | 0.245
CACTGACG | 0.424
GACCACAA | -0.165
ATAATTAC | 0.376
ACGTTATG | 0.419
CCGTAAAG | 0.0256
CTCGCAAG | 0.0771
ACGCAATC | 0.411
CCCGTACG | 0.0984
GCGCCATA | 0.0343
AGGACGTG | 0.153
AATGGGAC | -0.215

Sequence | PBM E-score
ATTAAGCG | 0.0319
GCACTTAA | 0.109
ACGTGTGG | 0.395
CGTACGTC | 0.45
TCCCGTCA | 0.218
CGCCACAG | -0.198
TCAGCCGA | -0.104
ACGTGATG | 0.442
ACGTGTGC | 0.388
CCGTAGTC | -0.266
CCTATGTA | -0.0157
GCGCGTAA | 0.336
GGATCACC | -0.181
CGACCTTC | -0.189
ATAATTAA | 0.285
AGATTGCG | 0.188
CTACGTCC | 0.298
ATCGTAAA | 0.32
ACTAACAG | 0.0358
CACCAATG | 0.00918
CGTAATCA | 0.452
AATACGTG | 0.458
ACGTCGCG | 0.356
AATTCAAA | 0.193
CGTGACCA | -0.0216

Sequence | PBM E-score
AACTTAGC | 0.0908
CATTTAAA | 0.178
TACGGTGA | 0.0938
CATTTTCC | 0.122
CCTCGTCA | 0.381
AGCTTTGG | -0.172
AAGGCACG | 0.132
AGTACGCG | 0.236
GCAATGAC | 0.374
GATCCTCC | -0.264
ACGCCAAG | -0.0349
CGTGCGGC | 0.00261
ACCGTCAT | 0.378
CCGGTGGA | -0.297
CACCAGCA | 0.0552
TGGCGGAA | -0.102
GCAGAACC | -0.16
ACTACGAG | 0.162
ACGTGGCT | 0.321
GGACGTTA | 0.251
ATTCACGG | 0.095
CCATTACA | 0.089
CATGCGTC | 0.161
AGCGTAAC | 0.266
ACAACGGA | 0.00163

Sequence | PBM E-score
AACACGTG | 0.395
CCGTCTGC | -0.109
CCAACGTA | 0.387
AGAACGTG | 0.246
GTGTGAGA | 0.0436
CTGGCGTA | 0.138
CCCGCAAA | -0.0244
ACCAATGG | -0.28
AGAGCTGG | -0.228
CCGTAGTA | -0.0427
ACACACGA | 0.213
GTCATGAA | 0.221
ATGACGAG | 0.462
CGGAGAGA | -0.15
ACGTCTAT | 0.338
GAGCGTAA | 0.218
AGACTTAT | -0.0312
ACCTGCGC | -0.192
GGTCATAC | 0.021
